Test results published in PubChem BioAssay (NCI).
The panel holds about 83,000 compounds, 20% with a hit somewhere; the sample as a whole holds those more often.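 The test compound was applied at a single concentration to cells in 96-well plates for 48 hours, and percent growth was recorded.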 Activity calls are given as the source filed them. Rule for the calls: active = growth percent below 10; inactive = the rest.

Experiments:
Experiment in all cases: NCI-60 one-dose screen, 48 h (100 = growth as untreated, 0 = no growth, -100 = all killed)
SK-MEL-2 melanoma = conditions: 10 µM
SN12C renal = conditions: 10 µM
UO-31 renal = conditions: 10 µM
TK-10 renal = conditions: 10 µM unless noted
ACHN renal = conditions: 10 µM
CAKI-1 renal = conditions: 10 µM
CCRF-CEM leukemia = conditions: 10 µM
MOLT-4 leukemia = conditions: 10 µM
A498 renal = conditions: 10 µM

Measured: growth

COc1cc2nn(-c3ccccc3N)nc2cc1OC
inactive: SK-MEL-2 melanoma 106% | SN12C renal 106% | UO-31 renal 87.6% | TK-10 renal 109% | ACHN renal 109% | CAKI-1 renal 85.6% | CCRF-CEM leukemia 101% | MOLT-4 leukemia 98.9%

CC(C)(N)COS(=O)(=O)O
inactive: SK-MEL-2 melanoma 117% | SN12C renal 93.6% | UO-31 renal 100% | TK-10 renal 115% | ACHN renal 114% | CAKI-1 renal 103% | A498 renal 113% | MOLT-4 leukemia 96.9%

O=C(O)c1cc([N+](=O)[O-])ccc1Cl
inactive: SK-MEL-2 melanoma 97.3% | SN12C renal 95.6% | UO-31 renal 79.9% | TK-10 renal 81.2% | ACHN renal 105% | CAKI-1 renal 101% | A498 renal 106% | CCRF-CEM leukemia 114% | MOLT-4 leukemia 73.2%

COc1cc(CCN=Cc2ccccc2O)c([N+](=O)[O-])cc1OC
inactive: SK-MEL-2 melanoma 102% | SN12C renal 103% | UO-31 renal 79.3% | TK-10 renal 96.9% | ACHN renal 96.7% | CAKI-1 renal 86.6% | A498 renal 119% | MOLT-4 leukemia 96.1%

CC(C)(C)n1nc(C2CC2)c(Br)c1NC(=O)c1ccccc1F
inactive: SK-MEL-2 melanoma 103% | SN12C renal 102% | UO-31 renal 91.5% | TK-10 renal 103% | ACHN renal 101% | CAKI-1 renal 80.8% | A498 renal 101% | MOLT-4 leukemia 93.3%

O=c1[nH][nH]c(=O)c2cc([N+](=O)[O-])ccc12
inactive: SK-MEL-2 melanoma 103% | SN12C renal 108% | UO-31 renal 85.7% | TK-10 renal 104% | ACHN renal 107% | CAKI-1 renal 96.8% | A498 renal 117% | CCRF-CEM leukemia 100% | MOLT-4 leukemia 100%

O=C(c1ccc(Cl)cc1)c1ccccc1Cl
inactive: SK-MEL-2 melanoma 103% | SN12C renal 94.7% | UO-31 renal 72.2% | TK-10 renal 90.9% | ACHN renal 95% | CAKI-1 renal 88% | A498 renal 126% | CCRF-CEM leukemia 90.5% | MOLT-4 leukemia 87.1%

N#CCCc1ccc(O)cc1
inactive: SK-MEL-2 melanoma 104% | SN12C renal 107% | UO-31 renal 90.5% | TK-10 renal 113% | ACHN renal 99.9% | CAKI-1 renal 95.4% | A498 renal 104% | MOLT-4 leukemia 98.5%

CC(=Nc1ccccc1)C1=C(O)C(Cc2cccc(F)c2)NC1=O (centres undefined)
active: A498 renal 0.117% | CCRF-CEM leukemia 6.2% | MOLT-4 leukemia -12.4%
inactive: SK-MEL-2 melanoma 13.1% | SN12C renal 29.7% | UO-31 renal 35.9% | TK-10 renal 44.4% | ACHN renal 26.4% | CAKI-1 renal 37.2%

CCOC(=O)C1=C(Nc2ccc(Br)cc2)C(=O)N(CC)C1
inactive: SK-MEL-2 melanoma 124% | SN12C renal 86% | UO-31 renal 84.1% | TK-10 renal 101% | ACHN renal 92.4% | CAKI-1 renal 88.2% | A498 renal 90.9% | MOLT-4 leukemia 103%

CCOC(=O)c1ccc(NC(=S)P(=O)(c2ccccc2)c2ccccc2)cc1
inactive: SK-MEL-2 melanoma 119% | SN12C renal 103% | UO-31 renal 92.9% | TK-10 renal 123% | ACHN renal 102% | CAKI-1 renal 86.3% | A498 renal 86.3% | CCRF-CEM leukemia 69.8% | MOLT-4 leukemia 52.6%

O=C(NCc1ccco1)Nc1c(Cl)cc(Cl)cc1Cl
inactive: SK-MEL-2 melanoma 75.5% | SN12C renal 96.9% | UO-31 renal 84% | TK-10 renal 105% | ACHN renal 97.2% | CAKI-1 renal 89.1% | A498 renal 99.5% | MOLT-4 leukemia 108%

CCCCCCCCO
inactive: SK-MEL-2 melanoma 117% | SN12C renal 97.5% | UO-31 renal 111% | TK-10 renal 110% | ACHN renal 105% | CAKI-1 renal 103% | A498 renal 108% | CCRF-CEM leukemia 108% | MOLT-4 leukemia 97.4%

CC(C)=CC(=O)OC(=O)C=C(C)C
inactive: SK-MEL-2 melanoma 108% | SN12C renal 100% | UO-31 renal 94.5% | TK-10 renal 102% | ACHN renal 105% | CAKI-1 renal 108% | A498 renal 124% | MOLT-4 leukemia 101%

CC1=CC(=O)c2ccccc2C1=O
inactive: SK-MEL-2 melanoma 110% | SN12C renal 99.3% | UO-31 renal 70% | TK-10 renal 124% | ACHN renal 95.2% | CAKI-1 renal 97.5% | A498 renal 103% | MOLT-4 leukemia 114%

NC(CSC(c1ccccc1)(c1ccccc1)c1ccccc1)C(=O)O (centres undefined)
active: SK-MEL-2 melanoma -15.7% | CCRF-CEM leukemia 9.95%
inactive: SN12C renal 53.6% | UO-31 renal 54.3% | TK-10 renal 59.3% | ACHN renal 57.5% | CAKI-1 renal 31% | A498 renal 48.5% | MOLT-4 leukemia 38.4%

COC(=O)c1ccc(NC(=O)CCl)cc1
inactive: SK-MEL-2 melanoma 66% | SN12C renal 76.6% | UO-31 renal 107% | TK-10 renal 88% | ACHN renal 85.7% | CAKI-1 renal 83.9% | A498 renal 97.4% | MOLT-4 leukemia 72.7%

CC(=O)NCc1cc(C)c(C)cc1C
inactive: SK-MEL-2 melanoma 98% | SN12C renal 103% | UO-31 renal 83.6% | TK-10 renal 92.6% | ACHN renal 104% | CAKI-1 renal 98.8% | A498 renal 118% | MOLT-4 leukemia 96.2%

COC(=O)/C=C/C(=O)NC(N)=O
inactive: SK-MEL-2 melanoma 85.2% | SN12C renal 101% | UO-31 renal 91.5% | TK-10 renal 102% | ACHN renal 99.4% | CAKI-1 renal 99.2% | A498 renal 98.6% | MOLT-4 leukemia 100%

COCCOCCCl
inactive: SK-MEL-2 melanoma 109% | SN12C renal 104% | UO-31 renal 97.2% | TK-10 renal 102% | ACHN renal 113% | CAKI-1 renal 98.8% | A498 renal 91.2% | CCRF-CEM leukemia 106% | MOLT-4 leukemia 117%

Cc1ccc(CCCC(=O)O)c(C)c1
inactive: SK-MEL-2 melanoma 91.1% | SN12C renal 97.9% | UO-31 renal 90.9% | TK-10 renal 95% | ACHN renal 98.3% | CAKI-1 renal 99.7% | A498 renal 101% | MOLT-4 leukemia 98.7%

CCOC(=O)C/C(C)=N\O
inactive: SK-MEL-2 melanoma 107% | SN12C renal 98.6% | UO-31 renal 81.6% | TK-10 renal 93.4% | ACHN renal 112% | CAKI-1 renal 92.8% | A498 renal 111% | MOLT-4 leukemia 95.2%

CC1CCCCN1C(=S)Nc1ccc(S(=O)(=O)N2CCCCC2)cc1 (centres undefined)
inactive: SK-MEL-2 melanoma 107% | SN12C renal 109% | UO-31 renal 89.4% | TK-10 renal 107% | ACHN renal 99.8% | CAKI-1 renal 75.8% | A498 renal 70.9% | CCRF-CEM leukemia 75.9% | MOLT-4 leukemia 104%

CCCCCCCO
inactive: SK-MEL-2 melanoma 134% | SN12C renal 99.4% | UO-31 renal 82.1% | TK-10 renal 117% | ACHN renal 92.5% | CAKI-1 renal 110% | A498 renal 105% | CCRF-CEM leukemia 103% | MOLT-4 leukemia 96.4%

CCCNC(=O)c1ccc(S(N)(=O)=O)cc1
inactive: SK-MEL-2 melanoma 120% | SN12C renal 107% | UO-31 renal 107% | TK-10 renal 119% | ACHN renal 101% | CAKI-1 renal 110% | CCRF-CEM leukemia 81.6% | MOLT-4 leukemia 109%

CC1(C(N)=O)CCC(C(=O)O)C1(C)C (centres undefined)
inactive: SK-MEL-2 melanoma 104% | SN12C renal 89.1% | UO-31 renal 85.9% | TK-10 renal 97.7% | ACHN renal 102% | CAKI-1 renal 99% | A498 renal 106% | CCRF-CEM leukemia 104% | MOLT-4 leukemia 123%

CC1(C)N=C(N)N=C(N)N1c1cccc(Br)c1
inactive: SK-MEL-2 melanoma 65.3% | SN12C renal 37.3% | UO-31 renal 50.2% | TK-10 renal 51.7% | ACHN renal 30.2% | CAKI-1 renal 70% | A498 renal 104% | CCRF-CEM leukemia 36.1% | MOLT-4 leukemia 41.4%

Cc1cc(=O)[nH]c(NN=C2CCCC2)n1
inactive: SK-MEL-2 melanoma 107% | SN12C renal 104% | UO-31 renal 91.2% | TK-10 renal 122% | ACHN renal 108% | CAKI-1 renal 100% | A498 renal 129% | CCRF-CEM leukemia 102% | MOLT-4 leukemia 101%

c1ccc2c(N3CCCCC3)ncnc2c1
inactive: SK-MEL-2 melanoma 92.6% | SN12C renal 91.1% | UO-31 renal 62.5% | TK-10 renal 90.9% | ACHN renal 81.9% | CAKI-1 renal 91% | A498 renal 106% | CCRF-CEM leukemia 93.2% | MOLT-4 leukemia 91.2%

CC[N+](C)(CC)CCO
inactive: SK-MEL-2 melanoma 109% | SN12C renal 98% | UO-31 renal 92% | TK-10 renal 95.3% | ACHN renal 106% | CAKI-1 renal 94% | A498 renal 109% | MOLT-4 leukemia 101%

O=C(Nc1ccccc1C(=O)NCC1CC1)c1cccs1
inactive: SK-MEL-2 melanoma 113% | SN12C renal 100% | UO-31 renal 89.4% | TK-10 renal 114% | ACHN renal 103% | CAKI-1 renal 82.7% | A498 renal 106% | MOLT-4 leukemia 111%

COCCCNC(=O)c1nnn2c1nc(N)c1cc(Cl)ccc12
inactive: SK-MEL-2 melanoma 74.2% | SN12C renal 101% | UO-31 renal 71.7% | TK-10 renal 105% | ACHN renal 104% | CAKI-1 renal 80.6% | A498 renal 96.4% | MOLT-4 leukemia 79.6%

C/C(=N\NC(=O)c1ccccc1N)c1ccccc1O
inactive: SK-MEL-2 melanoma 71.2% | SN12C renal 41.1% | UO-31 renal 29.3% | TK-10 renal 27.6% | ACHN renal 32.3% | A498 renal 89% | MOLT-4 leukemia 19.3%
active: CAKI-1 renal 3.89%

CCCCCCCCCCC1CO1 (centres undefined)
inactive: SK-MEL-2 melanoma 118% | SN12C renal 102% | UO-31 renal 82.2% | TK-10 renal 112% | ACHN renal 109% | CAKI-1 renal 104% | CCRF-CEM leukemia 97.2% | MOLT-4 leukemia 105%

CCO/C=C1\SC(=S)N(c2cccc(C)c2)C1=O
inactive: SK-MEL-2 melanoma 110% | SN12C renal 106% | UO-31 renal 79.3% | TK-10 renal 98.9% | ACHN renal 106% | CAKI-1 renal 101% | A498 renal 113% | MOLT-4 leukemia 95.7%
